Screens deposited in PubChem BioAssay by National Center for Advancing Translational Sciences (NCATS).
NPC1 promoter act – qHTS Assay for NPC1 Promoter Activators. Potency, µM (doses to about 9.22 µM), without a hit: at the top dose activation, actives largely listed as activators. 2.4% of 320,000 active. Huh7 NPC1 promoter luciferase reporter, 24 h; also: % of control where 0% means no effect; nearly all actives have a fitted effect of over 60% in size
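Luminescence read-out of NPC1 promoter-driven luciferase in stably transfected Huh7 cells; compounds delivered in DMSO and left 24 h at 37C, 5% CO2, qHTS titration format.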
FLuc counter – qHTS profiling assay for firefly luciferase inhibitor/activator using purifed enzyme and Km concentrations of substrates (counterscreen for miR-21 project); Potency, µM (doses to about 57.5 µM), for inactives: at the highest dose activity change, negative = inhibition, usual class: inhibitors; purified FLuc, Km substrates, luminescence inhibition; Luciferin 4-monooxygenase (Photinus pyralis), P08659; 6.9% of 360,000 active;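 also: plate controls were vehicle for no effect and reference inhibitor for full effect; nearly all actives have a fitted effect of over 55% in size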
Target sequence (P08659 whole entry, looked up): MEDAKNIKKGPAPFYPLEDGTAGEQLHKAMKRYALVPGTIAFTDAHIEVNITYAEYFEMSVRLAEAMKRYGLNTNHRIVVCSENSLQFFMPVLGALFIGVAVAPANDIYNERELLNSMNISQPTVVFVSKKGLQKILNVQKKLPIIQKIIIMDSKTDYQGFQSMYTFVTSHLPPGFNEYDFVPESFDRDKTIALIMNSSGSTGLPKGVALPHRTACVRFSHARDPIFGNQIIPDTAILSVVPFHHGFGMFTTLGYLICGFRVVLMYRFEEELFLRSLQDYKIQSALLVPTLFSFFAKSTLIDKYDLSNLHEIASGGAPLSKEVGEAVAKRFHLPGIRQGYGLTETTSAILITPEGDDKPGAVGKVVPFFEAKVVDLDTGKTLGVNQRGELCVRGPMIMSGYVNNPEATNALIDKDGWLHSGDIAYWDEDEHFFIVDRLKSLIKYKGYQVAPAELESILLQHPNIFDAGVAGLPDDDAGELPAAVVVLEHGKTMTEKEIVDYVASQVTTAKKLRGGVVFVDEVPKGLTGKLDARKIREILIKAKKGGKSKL
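Purified P. pyralis luciferase, 10 nM final, with Km-level 10 uM D-luciferin and 10 uM ATP in 50 mM Tris acetate pH 7.5, 10 mM Mg acetate, 0.01% Tween-20, 0.05% BSA; 6-point qHTS titration about 60 µM downward; luminescence read.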
SMN2 splice enh – qHTS Assay for Enhancers of SMN2 Splice Variant Expression; 2.8% of 210,000 active; AID 1458, 2008; HEK293 SMN2-luciferase splicing reporter, luminescence, 30-36 h; Potency, µM (series often up to 46.1 µM), inactives show top-dose activity change, positive = activation, hits mostly activators; also: % of control where 0% means no effect; nearly all actives have a fitted effect of over 55% in size
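qHTS luciferase splicing reporter: luminescence rises when SMN2 exon 7 is included in transfected HEK293 cells. Compound exposure lasted 30-36 h at 37C, with 4.5 mM final sodium butyrate as control, followed by a ONE-Glo read.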
ELG1 DNA repair – qHTS screen for small molecules that inhibit ELG1-dependent DNA repair in human embryonic kidney (HEK293T) cells expressing luciferase-tagged ELG1 | HEK293T ELG1-luciferase reporter, luminescence, 16 h; DNA damage induced by 5-fluorouridine | Potency, µM (highest dose often 46.1 µM), inactives show top-dose activity change, negative = inhibition, most hits filed as inhibitors | 2.3% of 330,000 active; also: % is scaled to controls: 0 for no effect and ±100 for the full control effect; nearly all actives have a fitted effect of over 55% in size
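In this reporter screen, reduction of luminescence relative to DMSO vehicle indicated activity. Compounds and 5-fluorouridine were added together to 2,000 cells per well, incubated for 16 hr at 37 °C, then developed with ONE-Glo.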
Rab9 promoter act – qHTS Assay for Rab9 Promoter Activators; Huh7 Rab9 promoter-luciferase reporter, luminescence, 24 h; Potency, µM (highest dose often 9.22 µM), for the others: at the top dose activation, negative = inhibition, actives largely listed as activators; 2.8% of 320,000 active; AID 485297, 2010; also: % of control where 0% means no effect; nearly all actives have a fitted effect of over 60% in size
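Luminescence from Amplite-detected luciferase (10 minutes, ambient) reports Rab9 promoter activation. Before that, stable Rab9-luciferase Huh7 cells (1500/well, reduced-serum OP-MEM I plus 10% FBS) were exposed to compound for 24 hours at 37C.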
ELG1 genotoxic – qHTS screen for small molecules that induce genotoxicity in human embryonic kidney (HEK293T) cells expressing luciferase-tagged ELG1; AID 504466, 2011; 1.3% of 330,000 active; Potency, µM (top dose mostly 46 µM), for inactives: top-dose activity change, positive = activation, hits mostly activators; HEK293T ELG1-luciferase reporter, luminescence, 16 h; also: % of control where 0% means no effect; nearly all actives have a fitted effect of over 60% in size
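After overnight (16 hr) compound treatment at 37 °C, ELG1-luciferase HEK293T cells were lysed with ONE-Glo; luminescence quantified 30 min later at room temperature.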
Active calls of the source: *; [ ] = remark or other dose. A selection: hits, their analogues and other compounds. The true share with any hit is near 9.4%. Calls follow the shape of the dose curve; as a rule, active = well fitted curve in the direction sought with a large enough effect; inconclusive = small, poorly fitted or top-dose-only effect, or another doubt; inactive = no such curve, though single readings can be large; an effect the other way counts as inactive or inconclusive. Potency is read from the fitted curve at half-maximal effect.

How did C[C@@]12CCC(=O)C=C1CC[C@H]1[C@H]3CC[C@](O)(C(=O)CO)[C@]3(C)CC(=O)[C@@H]12 do in these assays?
SMN2 splice enh: -3%[20.6 µM]

How did Cc1nc(CC(=O)Nc2ccc(C(N)=O)cc2)cs1 do in these assays?
FLuc counter: 1%; SMN2 splice enh: -26%

What do the screens show for `COc1cccc(NC(=O)c2ccc3nc(C)sc3c2)c1`?
NPC1 promoter act: 1.6µM*; FLuc counter: 11µM*; ELG1 DNA repair: inconclusive; Rab9 promoter act: 1.1µM*; ELG1 genotoxic: 23µM*

Results for O=C(Nc1ccccc1Cl)Nc1ccccc1Cl ?
NPC1 promoter act: 15%; FLuc counter: inconclusive; ELG1 DNA repair: inconclusive; Rab9 promoter act: 17%; ELG1 genotoxic: 8%

What do the screens show for `CCN(CC)c1ccc(C(=O)n2cnc3ccccc32)cc1`?
NPC1 promoter act: inconclusive; FLuc counter: 5.4µM*; SMN2 splice enh: 2%; ELG1 DNA repair: inconclusive; Rab9 promoter act: inconclusive; ELG1 genotoxic: 7%

What do the screens show for `COc1ccccc1N1CCN(S(=O)(=O)c2ccc3c(c2)CCCN3C(C)=O)CC1`?
FLuc counter: -4%

What do the screens show for `COc1ccc(-c2cccc(NS(=O)(=O)c3cc([N+](=O)[O-])ccc3C)c2)nn1`?
NPC1 promoter act: 5%; FLuc counter: -1%; ELG1 DNA repair: 7%; Rab9 promoter act: -6%; ELG1 genotoxic: -1%

What do the screens show for `COc1cccc(C(=O)Nc2cccc(C(C)=O)c2)c1`?
NPC1 promoter act: inconclusive; FLuc counter: 21µM*; ELG1 DNA repair: inconclusive; Rab9 promoter act: inconclusive; ELG1 genotoxic: inconclusive

What do the screens show for `CCOC(=O)c1cnc2c(ccc3ccccc32)c1NCCCN(C)C`?
NPC1 promoter act: -4%; FLuc counter: 7.6µM*; ELG1 DNA repair: inconclusive; Rab9 promoter act: 5%; ELG1 genotoxic: inconclusive

Results for O=C(/C=C/c1ccc([N+](=O)[O-])cc1)NCCc1ccccc1 ?
NPC1 promoter act: -1%; FLuc counter: 4%; SMN2 splice enh: 5%; ELG1 DNA repair: 8%; Rab9 promoter act: 0%; ELG1 genotoxic: 2%

What do the screens show for `N#Cc1ccc(C(=O)Nc2ccccc2-c2nc3ccccc3s2)c(F)c1`?
FLuc counter: -5%; SMN2 splice enh: 0%

Results for c1ccc(NC2=Nc3ccccc3CS2)cc1 ?
NPC1 promoter act: 1.8µM*; FLuc counter: 2.7µM*; SMN2 splice enh: 11µM*; ELG1 DNA repair: inconclusive; Rab9 promoter act: 3.2µM*; ELG1 genotoxic: inconclusive

Results for COc1cc(/C=N/NC(=S)Nc2cccc(S(=O)(=O)N(C)C)c2)ccc1O ?
NPC1 promoter act: -3%; FLuc counter: 2.7µM*; SMN2 splice enh: 21%; ELG1 DNA repair: inconclusive; Rab9 promoter act: 0%; ELG1 genotoxic: 1%

How did CCN(CC)c1ccc(/C=N/Nc2ccc(C)cc2)c(O)c1 do in these assays?
NPC1 promoter act: 14%; FLuc counter: inconclusive; SMN2 splice enh: 6%; ELG1 DNA repair: inconclusive; Rab9 promoter act: 19%; ELG1 genotoxic: 9%

How did Cc1ccc(C)c(CN2C(=O)c3ccccc3S(=O)(=O)c3ccc(C(=O)N4CCCCC4)cc32)c1 do in these assays?
FLuc counter: 3%; SMN2 splice enh: -11%

How did O=C(c1c(Cl)nc2sccn12)N(C(=O)c1c(Cl)nc2sccn12)c1ccc(Cl)cn1 do in these assays?
NPC1 promoter act: 15%; FLuc counter: -13%; SMN2 splice enh: 13µM*; ELG1 DNA repair: inconclusive; Rab9 promoter act: 18%; ELG1 genotoxic: 3.7µM*

Results for COc1cccc(C(=O)Nc2nnc(-c3ccc(OC)cc3OC)s2)c1 ?
NPC1 promoter act: -1%; FLuc counter: -10%; ELG1 DNA repair: 21%; Rab9 promoter act: 6%; ELG1 genotoxic: inconclusive

How did COc1ccc(C2NC(=O)C(C#N)=C(S)N2c2ccc(C)cc2)cc1OC (centres undefined) do in these assays?
NPC1 promoter act: -1%; FLuc counter: 19µM*; SMN2 splice enh: 17%; ELG1 DNA repair: inconclusive; Rab9 promoter act: -2%; ELG1 genotoxic: 2%

How did Nc1ccc(C(=O)Nc2ccc(OC(F)(F)C(F)F)c(NC(=O)c3ccc(N)cc3)c2)cc1 do in these assays?
NPC1 promoter act: 9%; FLuc counter: 21µM*; ELG1 DNA repair: inconclusive; Rab9 promoter act: 2%; ELG1 genotoxic: -4%

What do the screens show for `CCOc1ccccc1NC(=O)C(CC(C)C)NS(=O)(=O)c1ccc2c(c1)CCN2C(C)=O` (centres undefined)?
FLuc counter: -8%; SMN2 splice enh: 5%

Results for CC(C)OCCCNC(=O)CN1C(=O)c2cccnc2Sc2ccccc21 ?
FLuc counter: 3%

What do the screens show for `CCOc1ccc(S(=O)(=O)N(C(=O)c2ccncc2)c2ccc3oc(C)c(C(=O)OC)c3c2)cc1`?
FLuc counter: -1%; SMN2 splice enh: -60%

How did Oc1ccc(-c2csc(Nc3ncccn3)n2)cc1 do in these assays?
NPC1 promoter act: 2µM*; FLuc counter: 3µM*; SMN2 splice enh: 25µM*; ELG1 DNA repair: inconclusive; Rab9 promoter act: 0.56µM*; ELG1 genotoxic: 4.6µM*

How did COc1ccc(-c2nnc(SCC(C)C)o2)cc1 do in these assays?
NPC1 promoter act: 1µM*; FLuc counter: 1.5µM*; ELG1 DNA repair: inconclusive; Rab9 promoter act: 0.63µM*; ELG1 genotoxic: inconclusive

How did CC12CCC(C(=O)Nc3nc4ccc(Br)cc4s3)(OC1=O)C2(C)C (centres undefined) do in these assays?
NPC1 promoter act: inconclusive; FLuc counter: 19µM*; SMN2 splice enh: inconclusive; ELG1 DNA repair: inconclusive; Rab9 promoter act: inconclusive; ELG1 genotoxic: 14%

How did COCCn1c(SCC(=O)Nc2cccc(C)c2C)nc2c(oc3ccccc32)c1=O do in these assays?
FLuc counter: 0%; SMN2 splice enh: 14%

Results for COc1ccc(NC(=O)c2ccc(-c3csc(C)n3)cc2)cc1 ?
NPC1 promoter act: inconclusive; FLuc counter: 2.4µM*; ELG1 DNA repair: inconclusive; Rab9 promoter act: 2.8µM*; ELG1 genotoxic: inconclusive

What do the screens show for `Cc1ccccc1N1CCN(C(=O)CCN2C(=O)c3ccccc3C2=O)CC1`?
NPC1 promoter act: 1%; FLuc counter: 17µM*; SMN2 splice enh: 4%; ELG1 DNA repair: -2%; Rab9 promoter act: 17%; ELG1 genotoxic: 5%
